For test [1], the target named is Albumin (Bos taurus) (UniProt P02769). Description: bovine serum albumin binders on microarray, profiling panel, artefact control for SMM control protein annotation, biochemical, small-molecule microarray, Alexa647 label, 635/667 nm fluorescence (AID 1118).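 Also: score merges 667 nm emission intensity and signal-to-noise per printed compound spot.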 The note with it: BSA-A647 binding, fluorescence 635 nm, higher = more signal.
The nature of test [2]: small-molecule microarray binders of probe aXIP, primary screen, biochemical, NeuroSMM set, 635/667 nm fluorescence (AID 1119).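 Also: probe is the protein aXip251-270 applied at 1 µg/mL to compound-printed slides; binding of probe to printed compounds measured as 667 nm fluorescence plus signal to noise.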 The settings on record: higher = more signal, called active from +8 up or from −8 down.
Test [3] in a line: small-molecule binders of probe aNOTCH3, primary screen, biochemical, small-molecule microarray, 635/667 nm fluorescence (AID 1120).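 Also: probe is a biotin-tagged antibody raised against NOTCH3 rather than NOTCH3 protein; score merges spot fluorescence near 667 nm with spot signal to noise.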 The settings on record: higher = more signal.
Test [4] in a line: small-molecule binders of probe aNOTCH2, primary screen, biochemical, small-molecule microarray, 635/667 nm fluorescence (AID 1121).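 Also: score merges feature fluorescence read at 667 nm with its signal to noise.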 The settings on record: higher = more signal.
The target in test [5] is Carbonic anhydrase 2 (Homo sapiens) (UniProt P00918). As to the kind of experiment: CAII small-molecule binders, profiling panel, biochemical, small-molecule microarray, Alexa647-labelled CAII (AID 1122). The settings on record: CAII-A647 binding fluorescence, higher = more signal.
Test [6] is described as follows: COS7 lysate on small-molecule microarray, probe aHis, 635 nm (AID 1123).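 Also: z-score combines 667nm fluorescence intensity with signal-to-noise per printed compound spot.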 The note with it: COS7 cell lysate, fluorescence, higher = more signal.
Test [7] can be described thus: compound binding in COS7 lysate, probe aLAP1, primary screen, cell lysate, small-molecule microarray (AID 1124).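 Also: lysate comes from COS7 cells expressing LAP1 and is applied at 0.3 µg/mL; score merges spot fluorescence near 667 nm with signal-to-noise over triplicate slides.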 The note with it: probe aLAP1, fluorescence, higher = more signal.
Test [8] relates to Sam68 (KHDRBS1). As to the kind of experiment: Sam68 small-molecule binders, primary screen, biochemical, small-molecule microarray, 635 nm fluorescence (AID 1125).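 Also: score merges 667 nm channel intensity with signal to noise over triplicate slides.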 The note with it: small-molecule microarray binding, higher = more signal.
The subject of test [9] is Chordin-like protein 2 (CHRDL2). Description: CHRDL2 small-molecule binders, primary screen, biochemical, small-molecule microarray, 635 nm fluorescence (AID 1126).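 Also: printed compound slides probed with Chrdl2 protein at 4 µg/mL for 1 h at 4 C; score merges 667 nm emission intensity with signal to noise over three replicate slides.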 The note with it: small-molecule microarray binding, fluorescence 635 nm; higher = more signal.
For test [10], the target named is Concanavalin-A (Canavalia ensiformis) (UniProt P02866). As to the kind of experiment: ConA small-molecule binders, primary screen, artefact control for SMM control protein annotation, biochemical, small-molecule microarray, Alexa647 label, 635 nm (AID 1127).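 Also: z combines 667 nm emission intensity with signal-to-noise across three replicate slides.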 The note with it: ConA-A647 binding fluorescence, higher = more signal.
A short description of test [11]: anti-His antibody binders, primary screen, artefact control for SMM control protein annotation, biochemical, small-molecule microarray, 635 nm fluorescence (AID 1128).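 Also: score merges feature fluorescence with signal-to-noise for each printed compound spot.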 The note with it: anti-His Alexa647 antibody binding, higher = more signal.
The test system of test [12] is Human papillomavirus type 1a E7 protein (residues 1-88). As to the kind of experiment: HPV1a E7 small-molecule binders, primary screen, biochemical, small-molecule microarray, residues 1-88, 635 nm (AID 1129). The note with it: small-molecule microarray binding, fluorescence 635 nm; higher = more signal.
Test [13] has as its target Focal adhesion kinase 1 (Homo sapiens) (UniProt Q05397). As to the kind of experiment: small-molecule microarray binders of FAK, primary screen, biochemical, 635/667 nm fluorescence, BSA, DTT (AID 1130).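 Also: composite of spot emission at 667 nm and signal to noise over triplicate slides.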 The settings on record: PTK2 binding, 635 nm fluorescence, higher = more signal.
The subject of test [14] is Fibrinogen (Alexa647-labelled). Description: fibrinogen binders on compound microarrays, profiling panel, artefact control for SMM control-protein annotation, biochemical, small-molecule microarray, 635/667 nm fluorescence (AID 1131).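 Also: z-score merges 667 nm fluorescence with per-spot signal-to-noise over triplicate slides.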 The note with it: fibrinogen-A647 binding fluorescence, higher = more signal.
In test [15] the target is Follistatin (Homo sapiens) (UniProt P19883). As to the kind of experiment: follistatin binders on small-molecule microarrays, primary screen, biochemical, small-molecule microarray, 635/667 nm fluorescence (AID 1132). The note with it: FST binding, 635 nm fluorescence, higher = more signal.
Test [16] has as its target Fibroblast growth factor 2 (Homo sapiens) (UniProt P09038). Description: FGF2 binders on small-molecule microarrays, primary screen, biochemical, small-molecule microarray, 635/667 nm fluorescence (AID 1133). The note with it: small-molecule microarray binding, FGF2, fluorescence 635/667; higher = more signal.
Test [17] can be described thus: mitochondrial membrane potential change in A549 cells, profiling panel, cell-based, JC-1 fluorescence, basal, 24 h, 100 nL (AID 1138).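 Also: A549 lung adenocarcinoma cells under basal conditions with no added stimulus; test concentration not given here.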 The settings on record: higher = more signal.
Test [18] deals with Lefty1. Description: Lefty1 binders on small-molecule microarrays, primary screen, biochemical, small-molecule microarray, 635/667 nm fluorescence (AID 1139). The note with it: small-molecule microarray binding, fluorescence 635/667; higher = more signal.
For test [19], the system named is wheat germ agglutinin (Triticum aestivum), Alexa647-labelled. Description: wheat germ agglutinin binders on compound microarrays, profiling panel, artefact control for SMM control-protein annotation, biochemical, small-molecule microarray, 635/667 nm fluorescence (AID 1140).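 Also: score merges 667 nm feature emission with signal to noise over triplicate slides.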 The note with it: WGA-A647 binding, 635 nm fluorescence, higher = more signal.
Test [20] addresses Luciferin 4-monooxygenase (Photinus pyralis) (UniProt P08659). Description: firefly luciferase enzyme inhibitors, primary screen, biochemical, luminescence, purified enzyme, 2006 set (AID 1141).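 Also: cell-free assay with purified firefly luciferase at 100 ng per well in PBS; test concentration not given here.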 The settings on record: SteadyGlo luminescence, 30 min, higher = more signal, called active from +8 up or from −8 down.

Calls of active or inactive are those of the source.

Sequence of Focal adhesion kinase 1 (Homo sapiens) (Q05397 whole entry, looked up): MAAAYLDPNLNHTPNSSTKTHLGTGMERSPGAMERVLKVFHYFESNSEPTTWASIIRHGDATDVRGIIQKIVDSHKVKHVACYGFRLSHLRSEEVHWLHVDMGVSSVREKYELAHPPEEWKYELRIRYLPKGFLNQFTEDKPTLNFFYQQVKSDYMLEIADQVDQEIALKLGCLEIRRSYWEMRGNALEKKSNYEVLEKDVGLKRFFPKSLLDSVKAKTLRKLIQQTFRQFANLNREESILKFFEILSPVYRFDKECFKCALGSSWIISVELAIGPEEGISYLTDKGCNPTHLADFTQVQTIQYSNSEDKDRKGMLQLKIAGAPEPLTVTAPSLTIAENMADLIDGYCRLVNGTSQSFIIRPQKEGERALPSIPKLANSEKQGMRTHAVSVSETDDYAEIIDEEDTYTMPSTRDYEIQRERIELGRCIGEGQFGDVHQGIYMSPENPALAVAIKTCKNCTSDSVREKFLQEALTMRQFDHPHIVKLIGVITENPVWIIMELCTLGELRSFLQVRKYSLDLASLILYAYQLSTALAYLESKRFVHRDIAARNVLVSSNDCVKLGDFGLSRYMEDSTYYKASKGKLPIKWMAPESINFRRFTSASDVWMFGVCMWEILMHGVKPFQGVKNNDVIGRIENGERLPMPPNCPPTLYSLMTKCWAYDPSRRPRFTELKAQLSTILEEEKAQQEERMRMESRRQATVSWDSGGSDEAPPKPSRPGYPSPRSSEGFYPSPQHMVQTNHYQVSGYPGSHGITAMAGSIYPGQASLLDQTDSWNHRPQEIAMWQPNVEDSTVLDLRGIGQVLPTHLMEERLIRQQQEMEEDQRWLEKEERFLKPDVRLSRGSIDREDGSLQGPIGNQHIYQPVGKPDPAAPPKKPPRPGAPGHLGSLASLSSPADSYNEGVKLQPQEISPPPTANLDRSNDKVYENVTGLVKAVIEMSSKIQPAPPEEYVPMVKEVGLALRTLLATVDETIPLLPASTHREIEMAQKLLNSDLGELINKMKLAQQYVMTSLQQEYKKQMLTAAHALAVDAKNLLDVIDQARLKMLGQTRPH
Sequence of Fibroblast growth factor 2 (Homo sapiens) (P09038 whole entry, looked up): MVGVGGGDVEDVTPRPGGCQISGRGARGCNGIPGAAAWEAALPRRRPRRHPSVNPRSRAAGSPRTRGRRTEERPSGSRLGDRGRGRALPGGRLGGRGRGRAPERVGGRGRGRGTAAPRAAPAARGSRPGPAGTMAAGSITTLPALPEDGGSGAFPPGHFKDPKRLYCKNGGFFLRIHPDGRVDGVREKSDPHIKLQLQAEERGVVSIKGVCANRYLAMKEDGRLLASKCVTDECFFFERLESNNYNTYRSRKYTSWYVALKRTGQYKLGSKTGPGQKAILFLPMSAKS
Sequence of Concanavalin-A (Canavalia ensiformis) (P02866 whole entry, looked up): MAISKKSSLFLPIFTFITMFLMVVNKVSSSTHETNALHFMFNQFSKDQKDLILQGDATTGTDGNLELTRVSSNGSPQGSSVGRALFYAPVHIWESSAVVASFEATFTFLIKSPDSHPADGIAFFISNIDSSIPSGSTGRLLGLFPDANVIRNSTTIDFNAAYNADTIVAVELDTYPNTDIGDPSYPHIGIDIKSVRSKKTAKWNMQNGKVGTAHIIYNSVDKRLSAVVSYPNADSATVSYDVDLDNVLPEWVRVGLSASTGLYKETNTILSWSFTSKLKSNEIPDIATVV
Sequence of Luciferin 4-monooxygenase (Photinus pyralis) (P08659 whole entry, looked up): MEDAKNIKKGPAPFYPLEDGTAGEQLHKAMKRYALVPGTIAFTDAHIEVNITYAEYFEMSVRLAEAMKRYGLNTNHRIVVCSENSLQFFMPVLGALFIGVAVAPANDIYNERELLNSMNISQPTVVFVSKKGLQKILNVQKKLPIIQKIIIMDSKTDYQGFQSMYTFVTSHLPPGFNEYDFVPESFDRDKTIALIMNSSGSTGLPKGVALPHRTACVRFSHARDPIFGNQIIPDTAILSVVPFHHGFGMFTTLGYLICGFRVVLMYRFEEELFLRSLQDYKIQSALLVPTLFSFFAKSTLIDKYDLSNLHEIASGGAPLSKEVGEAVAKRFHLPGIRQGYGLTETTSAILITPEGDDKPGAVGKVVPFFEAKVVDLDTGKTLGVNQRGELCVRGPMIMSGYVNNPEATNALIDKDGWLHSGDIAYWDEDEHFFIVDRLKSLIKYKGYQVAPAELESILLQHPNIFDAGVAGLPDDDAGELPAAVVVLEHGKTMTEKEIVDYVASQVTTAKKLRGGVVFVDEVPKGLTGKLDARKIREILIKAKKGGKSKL
Sequence of Albumin (Bos taurus) (P02769 whole entry, looked up): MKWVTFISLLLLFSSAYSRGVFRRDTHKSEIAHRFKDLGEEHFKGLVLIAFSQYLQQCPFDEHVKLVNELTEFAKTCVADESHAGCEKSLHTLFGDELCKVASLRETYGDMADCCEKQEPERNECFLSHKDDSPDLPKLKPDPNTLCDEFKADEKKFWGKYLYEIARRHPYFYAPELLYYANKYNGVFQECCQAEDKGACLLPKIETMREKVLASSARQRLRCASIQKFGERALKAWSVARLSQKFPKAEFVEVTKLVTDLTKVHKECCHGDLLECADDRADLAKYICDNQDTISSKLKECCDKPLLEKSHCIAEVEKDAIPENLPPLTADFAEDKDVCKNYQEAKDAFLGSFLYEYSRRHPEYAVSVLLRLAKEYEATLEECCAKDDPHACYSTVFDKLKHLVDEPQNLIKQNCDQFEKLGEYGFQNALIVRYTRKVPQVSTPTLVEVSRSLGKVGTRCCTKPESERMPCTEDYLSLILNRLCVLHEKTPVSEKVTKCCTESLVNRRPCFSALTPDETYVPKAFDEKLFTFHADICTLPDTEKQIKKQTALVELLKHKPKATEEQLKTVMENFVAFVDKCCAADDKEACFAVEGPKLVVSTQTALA
Sequence of Follistatin (Homo sapiens) (P19883 whole entry, looked up): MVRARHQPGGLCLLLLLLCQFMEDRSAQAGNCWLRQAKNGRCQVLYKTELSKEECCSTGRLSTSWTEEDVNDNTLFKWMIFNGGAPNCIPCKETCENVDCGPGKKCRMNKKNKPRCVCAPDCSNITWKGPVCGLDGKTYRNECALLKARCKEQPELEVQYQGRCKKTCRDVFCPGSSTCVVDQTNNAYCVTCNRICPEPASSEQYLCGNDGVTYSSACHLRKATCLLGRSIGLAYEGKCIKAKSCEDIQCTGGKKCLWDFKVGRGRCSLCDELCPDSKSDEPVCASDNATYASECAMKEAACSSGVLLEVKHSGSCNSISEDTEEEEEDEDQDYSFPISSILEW

Consider `CCCCCCc1nc(-c2cc(C)c(OC)c(C)c2)cc2c1[Si](C(C)C)(C(C)C)O[C@H]2c1ccccc1`, for which the composite z-score in [1] is -0.0154; in test [3] it was -0.194; in test [4] it was -0.0191; in test [5], -0.398; in [6] it was -0.301; in test [7] it was -0.136. Besides, the composite z-score in test [8] was -0.728; in test [9] it was -0.182; in test [10], -0.152; in test [11] it was -0.36; in test [12], -0.341; in test [13], -0.272. Further, the composite z-score in test [14] is -0.399; in test [15] it was 0.0128; in test [16] it was -0.683; in [18], -0.0906; in test [19], -0.372. Also, the composite Z-score in test [2] was -0.315 (inactive). Besides, the z-score was -0.705 in test [17] and 0.844 (inactive) in test [20].
For the compound `COc1cc([C@@H]2N[C@H](C(=O)O)Cc3c2[nH]c2ccccc32)cc(OC)c1OC`, the composite z-score in test [1] is 0.1; in [3], 0.059; in test [4], -0.089; in [5], -0.0165; in test [6], -0.0553; in [7], 0.238. Further, the composite z-score in test [8] is 0.0713; in test [9] it was 0.475; in [10], 0.245; in test [11] it was 0.386; in test [12], 0.431; in [13] it was 0.161. In addition, the composite z-score in test [14] came to 0.514; in test [15], 0.275; in [16] it was 0.254; in [18], 0.531; in [19], 0.373. Moreover, the composite Z-score in [2] is -0.651 (inactive). Further, the z-score in test [17] was 0.559; in test [20], -0.538 (inactive).
On to `CC(C)C[C@@H]1NC(=O)[C@H](CC(C)C)NC(=O)[C@@]23C(=O)N[C@@H](Cc4ccccc4)C2[C@H](C)[C@@]2(C)O[C@H]2C3/C=C/CC/C=C/CNC1=O` (stereo not given in full), for which the composite z-score was 0.734 in test [1]; -0.0657 in [3]; -0.118 in test [4]; 0.578 in test [5]; 0.268 in test [6]; -0.219 in [7]. Moreover, the composite z-score was 1.05 in [8]; 0.702 in test [9]; 1.02 in test [10]; 0.239 in test [11]; 0.329 in test [12]; 0.427 in [13]. For the same compound, the composite z-score in test [14] stood at 0.722; in test [15] it was 0.758; in test [16] it was 0.319; in test [18] it was 1.01; in test [19], 0.265. Also, the composite Z-score in [2] is -0.392 (inactive). The figures for the z-score in [17] and in test [20] were 0.234 and 0.244 (inactive), respectively.
Take `CC(C)(C)OC(=O)CC[C@@]1(C(=O)NCc2ccccc2)N=C(c2ccc(OCCCO)cc2)O[C@@H]1c1ccccc1`: the composite z-score in [1] stood at 0.974; in [3], 0.132; in test [4], 0.09; in test [5], 0.655; in test [6] it was 2.91; in test [7] it was 0.494. The composite z-score is 1.3 in test [8]; -0.416 in test [9]; 1.18 in [10]; 2.76 in [11]; 1.25 in test [12]; 1.18 in [13]. Besides, the composite z-score in test [14] was 0.966; in [15] it was 1.16; in test [16], 0.244; in [18] it was 0.353; in [19] it was 1.53. Also, the composite Z-score in [2] was -0.216 (inactive). Besides, the z-score in test [17] was 0.614; in test [20], -1.54 (inactive).
Consider `COC(=O)C1=CC(c2ccc(CO)cc2)=CC(C2CC2)N(Cc2sc3ccccc3c2Cl)C=C1C(=O)OC` (stereo not given), for which the composite z-score in [1] was 0.971; in test [3], 0.3; in test [4], 0.101; in test [5], 0.866; in test [6], 2.78; in test [7], 0.58. The composite z-score came out at 1.31 in test [8]; 0.185 in test [9]; 1.16 in test [10]; 3.42 in [11]; 1.19 in test [12]; 1.46 in test [13]. Moreover, the composite z-score was found to be 0.896 in test [14]; 0.851 in test [15]; 0.3 in test [16]; 0.573 in test [18]; 1.49 in [19]. Also, the composite Z-score in test [2] was 0.152 (inactive). Also, the figures for the z-score in test [17] and in test [20] were 2.04 and -1.55 (inactive), respectively.
Regarding `C[C@H]1COC(=O)[C@H](Cc2ccccc2)NC(=O)[C@@H](C)COC(=O)[C@H](Cc2ccccc2)NC1=O`, the composite z-score is 0.732 in test [1]; -0.0377 in [3]; -0.0967 in test [4]; 0.447 in test [5]; 0.612 in test [6]; 0.275 in test [7]. The composite z-score in test [8] was determined as 1.27; in [9] it was 0.845; in [10], 0.892; in test [11], 1.46; in [12], 1.12; in [13] it was 0.327. Moreover, the composite z-score is 0.194 in test [14]; 0.593 in test [15]; 0.635 in test [16]; 1.03 in [18]; 0.523 in [19]. Moreover, in test [2], the composite Z-score is 0.0705 (inactive). In addition, the z-score was 1.04 in test [17] and -0.443 (inactive) in [20].
As for `Cc1ccc(S[C@]2(C(=O)NC(C)C)CC(=O)N(C3Cc4ccccc4C3)[C@@H]2c2ccc(CO)cc2)cc1`, the composite z-score in test [1] was 0.451; in [3] it was -0.409; in test [4] it was -0.205; in [5], 0.81; in test [6], 1.86; in test [7], 0.123. The composite z-score in [8] was -0.0334; in [9] it was -1.2; in [10], 1.16; in test [11], 2.13; in [12], 0.627; in test [13] it was 0.447. The composite z-score was 0.686 in [14]; 0.34 in [15]; -0.438 in test [16]; 0.123 in test [18]; 0.923 in test [19]. The composite Z-score in test [2] was 0.52 (inactive). Moreover, the z-score in [17] was 0.186; in [20] it was 0.187 (inactive).
In the case of `CO[C@H]1COC(=O)CC=C[C@H](C)[C@@H](OC)COC(=O)CC=C[C@@H]1C`, the composite z-score in test [1] was -0.683; in test [3], -0.155; in test [4], -0.14; in [5] it was -0.782; in test [6], -0.702; in [7], -0.36. The composite z-score in test [8] is -0.294; in test [9], 1.21; in [10], -1.25; in [11], 0.245; in [12], -1.11; in test [13], -0.415. Also, the composite z-score in test [14] is -0.706; in test [15], 0.956; in test [16], 1.29; in test [18], 0.817; in [19] it was -0.991. For the same compound, the composite Z-score in test [2] is 0.142 (inactive). Besides, the z-score in [17] was 1.35; in test [20] it was -1.38 (inactive).
As for `CCOC(=O)C[C@H]1[C@H](OC(=O)Cc2ccc3c(c2)OCO3)[C@@H](NC(=O)CC(C)C)c2cc(OCCCO)ccc2N1C(=O)c1ccccc1`, the composite z-score in test [1] is 0.842; in test [3] it was -0.0682; in [4] it was 0.0972; in [5], 0.186; in test [6], 0.41; in test [7] it was -0.0777. The composite z-score is 0.562 in [8]; 0.133 in test [9]; -1.14 in test [10]; -0.314 in test [11]; 0.157 in test [12]; 0.344 in [13]. The composite z-score in [14] amounted to 0.165; in test [15], 0.45; in [16] it was 0.503; in test [18] it was 0.492; in test [19] it was 0.0122. Besides, the composite Z-score in [2] is 0.312 (inactive). The z-score in test [17] was 1.91; in test [20] it was -1.26 (inactive).
